In all, about 2,000 compounds were measured (“B-score”: median about -0.0024, highest 2% from about 4 on). What follows is part of a selection rich in the highest values, with near analogues and random picks from the rest.
System: Balamuthia mandrillaris (ATCC PRA-291) trophozoites, axenic culture
Assay: primary screen, b score
Settings: 20 µM
How it was run: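 Trophozoites (3,000/well) in axenic medium exposed to library drugs at 20 µM in 0.2% DMSO for 72 h; viability by CellTiter Glo luminescence at 2, 4 and 8 h. Controls: vehicle and freeze-thaw amoeba lysate; B-score corrects row, column and edge effects.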

Structure (SMILES)	B-score
C/C=C/C/C=C/CCC(=O)[C@H]1O[C@H]1C(N)=O	-0.632
CN(CC(=O)O)C(=N)N	-5.89
CN1C2CCC[C@H]1C[C@H](NC(=O)c1nn(C)c3ccccc13)C2	-0.598
C[S+](CC[C@H](N)C(=O)O)C[C@H]1O[C@@H](n2cnc3c(N)ncnc32)[C@H](O)[C@@H]1O (some centres unmarked)	0.856
CC(=O)c1ccc2c(c1)N(CCCN1CCC(CCO)CC1)c1ccccc1S2	-0.0165
CC(C)(C)CC(C)(C)c1ccc(O)c(Cc2ccc(Cl)cc2Cl)c1	2.02
Oc1ccc(Cl)cc1	0.00397
Oc1ccc(Cl)cc1Cc1cc(Cl)ccc1O	5.34
Cc1cc(C(C)(C)C)c(O)c(C(C)(C)C)c1	-0.212
Nc1nc(=O)n([C@@H]2CS[C@H](CO)O2)cc1F	-0.911
CNC(=O)c1c(I)c(NC(C)=O)c(I)c(C(=O)O)c1I	0.108
CO[C@H](C(=O)[C@@H](O)[C@@H](C)O)[C@@H]1Cc2cc3cc(O[C@H]4C[C@@H](O[C@H]5C[C@@H](O)[C@H](O)[C@@H](C)O5)[C@H](O)[C@@H](C)O4)c(C)c(O)c3c(O)c2C(=O)[C@H]1O[C@H]1C[C@@H](O[C@H]2C[C@@H](O[C@H]3C[C@](C)(O)[C@H](O)[C@@H](C)O3)[C@@H](O)[C@@H](C)O2)[C@H](O)[C@@H](C)O1	8.18
CC(=O)O[C@@]12CO[C@@H]1C[C@H](O)[C@@]1(C)C(=O)[C@H](O)C3=C(C)[C@@H](OC(=O)[C@H](O)[C@@H](NC(=O)OC(C)(C)C)c4ccccc4)C[C@@](O)([C@@H](OC(=O)c4ccccc4)C12)C3(C)C (some centres unmarked)	-2.24
CCN1CCCC(OC(=O)C(c2ccccc2)c2ccccc2)C1 (centres unmarked)	0.874
CC(C)(C)c1ccc(C(O)CCCN2CCC(C(O)(c3ccccc3)c3ccccc3)CC2)cc1 (centres unmarked)	-2.26
Oc1ccnc(O)n1	1.41
CC(C)n1c(/C=C/[C@@H](O)C[C@@H](O)CC(=O)O)c(-c2ccc(F)cc2)c2ccccc21 [255968-L3]	-0.277
CC(C)c1c(C(=O)Nc2ccccc2)c(-c2ccccc2)c(-c2ccc(F)cc2)n1CC[C@@H](O)C[C@@H](O)CC(=O)O	6.68
CC(C)n1c(/C=C/[C@@H](O)C[C@@H](O)CC(=O)O)c(-c2ccc(F)cc2)c2ccccc21 [255968-L2]	3.74
CCC(=O)O[C@]1(C(=O)CCl)[C@@H](C)C[C@H]2[C@@H]3CCC4=CC(=O)C=C[C@]4(C)[C@@]3(F)[C@@H](O)C[C@@]21C [285821-L1]	-1.34
Cc1ccccc1N1CCN(CCc2nnc3n2CCCC3)CC1	2.29

Structure (SMILES)	B-score
COC(=O)N/N=C/c1c[n+]([O-])c2ccccc2[n+]1[O-]	2.88
O=C1CCc2ccc(OCCCCN3CCN(c4cccc(Cl)c4Cl)CC3)cc2N1 [756864-L1]	1.99
CCOC(=O)/C=C(C)/C=C/C=C(C)/C=C/c1c(C)cc(OC)c(C)c1C	-0.469
C[N+](C)(C)CCCCCCCCCC[N+](C)(C)C	0.626
C[N+](C)(C)CCCCCC[N+](C)(C)C	-0.576
CCCCCCCCCCCCCCCC[N+](C)(C)C	10
CC1(C)NC(=O)N(c2ccc([N+](=O)[O-])c(C(F)(F)F)c2)C1=O [131481-L4]	0.0858
CN(C)CC/C=C1/c2ccccc2Sc2ccc(Cl)cc21 [285943-L2]	-0.683
CCN(CC)CCOC(=O)C(c1ccccc1)c1ccccc1	-1.55
FC(F)(F)C(F)(F)C(F)(F)C(F)(F)C(F)(F)C(F)(F)C(F)(F)C(F)(F)Br	1.01
Cc1ccsc1/C=C/C1=NCCCN1C	2.44
CN1CCN(CC(=O)N2c3ccccc3C(=O)Nc3cccnc32)CC1	-0.953
C=C1CC[C@H](O)C/C1=C/C=C1\CCCC2(C)C1CCC2C(C)CCCC(C)C (some centres unmarked)	-1.18
O=c1oc2cc(O)ccc2s1	1.79
COC1O[C@@H]2O[C@@]3(C)CC[C@H]4[C@H](C)CC[C@@H]([C@H]1C)[C@@]24OO3 (some centres unmarked)	-0.0904
CC(=O)[C@H]1CC[C@H]2[C@@H]3CC=C4C[C@@H](OC(=O)CCC(=O)O)CC[C@]4(C)[C@H]3CC[C@]12C	-2.77
CO[C@H]1O[C@@H]2O[C@@]3(C)CC[C@H]4[C@H](C)CC[C@@H]([C@H]1C)[C@@]24OO3	7.12
C[C@@H]1CC[C@H]2[C@@H](C)C(=O)O[C@@H]3O[C@@]4(C)CC[C@@H]1[C@]32OO4	11.9
C[C@@H]1CC[C@H]2[C@@H](C)C(O)O[C@@H]3O[C@@]4(C)CC[C@@H]1[C@]32OO4 (some centres unmarked)	8.14
C/N=C(\NC)NCc1ccccc1	-0.109

Structure (SMILES)	B-score
Cc1c(O)c(=O)ccn1C	-3.39
O=C1CN2Cc3c(ccc(Cl)c3Cl)N=C2N1	1.87
CCN(CC)CCOc1ccc(/C(=C(\Cl)c2ccccc2)c2ccccc2)cc1	-1.4
CC(=O)OC(C)C[N+](C)(C)C (centres unmarked)	1.98
CCN1CCN(C(=O)NC(C(=O)N[C@@H]2C(=O)N3[C@@H]2SC(C)(C)[C@@H]3C(=O)O)c2ccccc2)C(=O)C1=O (some centres unmarked)	2.04
C=C1c2cccc(O)c2C(O)=C2C(=O)[C@]3(O)C(O)=C(C(N)=O)C(=O)[C@@H](N(C)C)[C@@H]3[C@@H](O)[C@H]12	-0.0267
Oc1nc2ccccc2n1CCCN1CCC(n2c(O)nc3cc(Cl)ccc32)CC1	-1.5
C[C@H](COc1ccccc1)N[C@H](C)[C@H](O)c1ccc(O)cc1	0.0782
NC[C@@H]1O[C@H](O[C@H]2[C@@H](O)[C@H](O[C@@H]3[C@@H](O)[C@H](N)C[C@H](N)[C@H]3O[C@H]3O[C@H](CN)[C@@H](O)[C@H](O)[C@H]3N)O[C@@H]2CO)[C@H](N)[C@@H](O)[C@@H]1O	1.53
CC#C[C@]1(O)CCC2C3CCC4=CC(=O)CCC4=C3[C@@H](c3ccc(N(C)C)cc3)C[C@@]21C (some centres unmarked)	2.28
CN1CCC(=C2c3ccccc3CCc3sccc32)CC1	-0.3
CC(=O)OCC(CCn1cnc2cnc(N)nc21)COC(C)=O	0.28
CCC(=O)Oc1ccc2c(c1)CC[C@@H]1[C@@H]2CC[C@]2(C)[C@@H](OC(=O)CC)CC[C@@H]12	-3.91
Clc1ccc(Cn2c(CN3CCCC3)nc3ccccc32)cc1	0.738
COc1ccc(CCN2CCC(Nc3nc4ccccc4n3Cc3ccc(F)cc3)CC2)cc1	-0.484
Cc1nc2ccccc2n1Cc1ccc(Cl)cc1	6.45
CCOC(=O)C1=C[C@@H](OC(CC)CC)[C@H](NC(C)=O)[C@@H](N)C1	-0.221
Cc1c(-c2cnccn2)ssc1=S	1.58
Cc1c(NC(=O)c2cccnc2)c(=O)n(-c2ccccc2)n1C	12.5
Cc1c(N(C)C)c(=O)n(-c2ccccc2)n1C	2.34
Cc1c(NC(C)C)c(=O)n(-c2ccccc2)n1C	-2.14

Structure (SMILES)	B-score
CNC[C@H](O)[C@@H](O)[C@H](O)[C@H](O)CO [757068-L2]	1.95
C[C@]1(Cn2ccnn2)C(C(=O)O)N2C(=O)CC2S1(=O)=O (some centres unmarked)	-2.49
OC(CCN1CCCCC1)(c1ccccc1)C1CCCCC1 (centres unmarked)	0.407
COc1c(N2CCNC(C)C2)c(F)cc2c(=O)c(C(=O)O)cn(C3CC3)c12 (centres unmarked)	0.0884
C[C@@H]1CN(c2c(F)c(F)c3c(=O)c(C(=O)O)cn(C4CC4)c3c2F)C[C@H](C)N1	-1.44
CC[n+]1c(-c2ccccc2)c2cc(N)ccc2c2ccc(N)cc21	3.74
C[n+]1c2cc(N)ccc2cc2ccc(N)cc21	20.4
Nc1ccc2cc3ccc(N)cc3nc2c1	1.36
O=C(O)/C=C/C(=O)O	0.597
CCCCCCCCCCCCCCCC(=O)OC/C=C(C)/C=C/C=C(C)/C=C/C1=C(C)CCCC1(C)C	-0.008
O=C(CCCN1CC=C(n2c(O)nc3ccccc32)CC1)c1ccc(F)cc1	-6.32
CCCc1cc(C(N)=S)ccn1	3.08
O=C(O)[C@H](O)[C@@H](O)[C@H](O)[C@H](O)CO	0.99
CCCCOc1ccc(C(=O)CCN2CCCCC2)cc1 [130801-L5]	-1.2
CCCCOc1ccc(C(=O)CCN2CCCCC2)cc1 [130801-L6]	-2.14
N=C(N)c1ccc(OCCCCCOc2ccc(C(=N)N)cc2)cc1	15.2
CC(C)(O/N=C(\C(=O)N[C@@H]1C(=O)N2C(C(=O)O)=C(C[n+]3ccccc3)CS[C@H]12)c1csc(N)n1)C(=O)O	1.87
CN[C@H](CC(C)C)C(=O)N[C@H]1C(=O)N[C@@H](CC(N)=O)C(=O)N[C@H]2C(=O)N[C@H]3C(=O)N[C@H](C(=O)N[C@H](C(=O)O)c4cc(O)cc(O)c4-c4cc3ccc4O)[C@H](O)c3ccc(c(Cl)c3)Oc3cc2cc(c3O[C@@H]2O[C@H](CO)[C@@H](O)[C@H](O)[C@H]2O[C@H]2C[C@](C)(N)[C@H](O)[C@H](C)O2)Oc2ccc(cc2Cl)[C@H]1O	-0.857
Oc1ccc2c3c1O[C@H]1[C@@H](O)CC[C@@]4(O)[C@@H](C2)N(CC2CCC2)CC[C@]314	0.0386
CN1CCC(=C2c3ccccc3Sc3ccccc32)CC1	-1.07
